From PubChem BioAssay (NCATS)
Inconclusive results are not listed. Calls of active or inactive are those of the source. Unless noted, the call rests on the fitted dose curve; in most records, active means well fitted curve in the direction sought with a large enough effect; inconclusive means small, poorly fitted or top-dose-only effect, or another doubt; inactive means no such curve, though single readings can be large; an effect the other way counts as inactive or inconclusive.

Key:
[1] = Cell Viability - BJ (AID 421; calls by dose curve;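 further: potency means the concentration at half of the fitted maximal effect; cells exposed to compound for 40 hours at 37 °C before readout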); conditions: BJ fibroblast viability, qHTS
In short: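 Cytotoxicity as drop in intracellular ATP (CellTiter-Glo, 20 min RT) after 40 hr compound exposure of BJ fibroblasts at 37 °C. Titrations scaled between DMSO and 100 uM tamoxifen, Hill-fitted for AC50.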

[2] = Cell Viability - Jurkat (AID 426;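 active means dose-dependent loss of cell ATP signal giving a full or clear fitted curve, ranked by lower potency value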; further: potency means the concentration at half of the fitted maximal effect); conditions: qHTS
In short: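 Jurkat (clone E6-1, human T-cell leukemia) cells, 5000/well in complete medium, were exposed to compound for 40 hr at 37 °C. Viability was read as intracellular ATP by CellTiter-Glo luminescence; AC50 came from Hill fits of concentration-response data.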

[3] = Cell Viability - Hek293 (AID 427;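 active means compounds whose dose-response curve shows a full or clear partial loss of cell viability, called from curve shape rather than a numeric limit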;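 further: potency means the concentration at half of the fitted maximal effect; cells exposed to compound for 40 hours at 37 °C before reading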); conditions: qHTS
In short: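 Luminescent ATP content (CellTiter-Glo, 20 min at room temperature) was measured after a 40 hr, 37 °C compound exposure of HEK293 cells. AC50 values came from Hill-equation fits of qHTS concentration-response data normalized to DMSO and 100 uM tamoxifen.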

[4] = Cell Viability - HepG2 (AID 433; calls by dose curve;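 further: potency means the concentration at half of the fitted maximal effect; potency for ATP loss meaning cytotoxicity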); conditions: qHTS
In short: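 ATP luminescence (CellTiter-Glo) after 40 h compound exposure, 37 °C, HepG2, 1500 cells/well, complete medium. Normalized: DMSO = basal, 100 uM tamoxifen = 100% inhibition. AC50 via standard Hill equation.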

[5] = target: Mitogen-activated protein kinase 10 (Mus musculus) (UniProt Q61831); test: JNK3 AlphaScreen Assay (AID 530; active means well fitted curve in either direction with a large enough effect, not every such curve was filed as active;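 further: kinase came from lysate of stimulated human HepG2 cells; signal reports phosphorylation of biotinylated GST-cJun 1-79 at Ser73 with 10 µM ATP; on the % scale 0 is the no-effect control and ±100 the full control effect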); conditions: JNK3 lysate, c-Jun phosphorylation; series mostly up to 57.1 µM
In short: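 qHTS format: compounds tested as titrations against IL-1beta/TNF-alpha-activated HepG2 lysate JNK3 with biotin-GST-cJun substrate and 10 uM ATP at room temperature. Loss of anti-phospho-cJun AlphaScreen signal indicates inhibition.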

[6] = Cell Viability - N2a (AID 540); conditions: N2a mouse neuroblastoma cell viability; activity change, negative = cytotoxicity: at 92.2 µM (top of the series);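 further: plate controls were DMSO alone for no effect and tamoxifen control for full effect; nearly all actives have a fitted effect of over 45% in size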
In short: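 Mouse neuroblastoma N2a cells (1500/well) were preincubated 5 hr at 37 °C, then exposed to compounds for 40 hr at 37 °C in complete medium. Viability was read as intracellular ATP by CellTiter-Glo luminescence; AC50 from Hill fits.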

[7] = Cell Viability - NIH 3T3 (AID 541); conditions: NIH 3T3 cell viability, qHTS; activity change, negative = cytotoxicity: at 92.2 µM (top of the series);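 further: plate controls were DMSO alone for no effect and tamoxifen positive control for full effect; nearly all actives have a fitted effect of over 25% in size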
In short: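 NIH 3T3 mouse embryo fibroblasts (1000 cells/well) were plated in complete medium and treated with compound for 40 hr at 37 °C. Viability was read as intracellular ATP by CellTiter-Glo luminescence; AC50 values came from Hill-equation fits of concentration-response data.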

[8] = Cell Viability - HUV-EC-C (AID 542); conditions: HUV-EC-C endothelial cell viability, qHTS; series mostly up to 92.2 µM; further: on the % scale 0 is the no-effect control and ±100 the full control effect; nearly all actives have a fitted effect of over 35% in size
In short: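 HUV-EC-C normal human vascular endothelial cells, 1000 cells/well, pre-incubated 5 hr at 37 °C, then exposed to compounds for 40 hr at 37 °C in complete medium. Viability measured as intracellular ATP by CellTiter-Glo luminescence; AC50 from Hill fits.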

[9] = Cell Viability - H-4-II-E (AID 543); conditions: H-4-II-E rat hepatoma viability; series mostly up to 92.2 µM; further: on the % scale 0 is the no-effect control and ±100 the full control effect; nearly all actives have a fitted effect of over 35% in size
In short: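 Rat hepatoma H-4-II-E cells (1500/well) were plated, incubated 5 hr at 37 °C, then exposed to compounds for 40 hr at 37 °C. Cellular ATP was read by CellTiter-Glo luminescence; AC50 came from Hill-equation fits of concentration-response data.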

[10] = Cell Viability - SH-SY5Y (AID 544); conditions: SH-SY5Y neuroblastoma cell viability; viability change, negative = cytotoxic: at 92.2 µM (top of the series); further: nearly all actives have a fitted effect of over 55% in size
In short: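 Human neuroblastoma SH-SY5Y cells (1500/well) in complete medium were exposed to compounds for 40 hr at 37 °C; intracellular ATP was then quantified by CellTiter-Glo luminescence after 20 min at room temperature. AC50 came from Hill-equation concentration-response fits.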

[11] = Cell Viability - Renal Proximal Tubule (AID 545); conditions: renal proximal tubule cells viability, primary cells of rat origin; series mostly up to 91.7 µM; further: nearly all actives have a fitted effect of over 40% in size
In short: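 Rat kidney proximal tubule cells, freshly isolated; 1000 cells/well, 5 hr settle, compound 40 hr 37 °C. CellTiter-Glo 20 min RT, luminescence read. AC50 by standard Hill fit.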

[12] = Cell Viability - Mesenchymal (AID 546); conditions: mesenchymal cells viability, qHTS; series mostly up to 91.7 µM;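 further: cells exposed to compound for 40 hours before reading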
In short: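 Human kidney mesenchymal cells from normal renal glomeruli, 1000 cells/well, rested 5 hr at 37 °C, then treated 40 hr at 37 °C in complete medium. Cellular ATP read by CellTiter-Glo luminescence; AC50 from Hill-equation fits.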

[13] = Cellular Toxicity (caspase-3) HepG2 (AID 654); conditions: HepG2 caspase-3 activation, luminescence; series mostly up to 92.2 µM;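 further: cells exposed to compound for 16 hours before reading; 0% = DMSO alone and 100% = caspase signal from 100 µM tamoxifen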
In short: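 HepG2 cells (1500/well) in complete medium were treated with compounds for 16 hr at 37 °C. Caspase-3/7 activity was then read as luminescence from peptide-aminoluciferin cleavage. AC50 came from Hill fits, normalized to DMSO and 100 uM tamoxifen.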

[14] = Cellular Toxicity (caspase-3) Jurkat (AID 655); conditions: Jurkat caspase-3 activation, luminescence; caspase-3 activation: at 92.2 µM (top of the series), DMSO = 0%, tamoxifen = 100%;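 further: cells exposed to compound for 16 h at 37 °C before reading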
In short: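 Luminescent caspase-3/7 readout (aminoluciferin substrate cleavage) in human T-cell leukemia Jurkat cells after 16 hr compound exposure. Concentration-response normalized to DMSO and 100 uM tamoxifen; AC50 by standard Hill equation.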

[15] = Cellular Toxicity (caspase-3) HUV-EC-C (AID 656); conditions: HUV-EC-C cells, caspase-3 activation (apoptosis), vehicle = 0, 100 µM tamoxifen = 100%; series mostly up to 92.2 µM
In short: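 Luminescent caspase-3/7 activation (aminoluciferin substrate cleavage) in HUV-EC-C cells after 16 hr compound exposure, 37°C. Signal normalized to DMSO basal and 100 uM tamoxifen as 100%; AC50 from concentration-response fitted with the Hill equation.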

[16] = Cellular Toxicity (caspase-3) BJ (AID 658); conditions: BJ fibroblasts, luminescence, normalized: DMSO 0%, staurosporine 100%; series mostly up to 91.7 µM;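 further: cells exposed to compound for 16 hours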
In short: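 BJ human foreskin fibroblasts, 1000 cells/well, treated 16 hours at 37 °C in complete medium; caspase 3/7 activity by Caspase-Glo luminescence after 1 hr at room temperature. Normalized to DMSO and 10 uM staurosporine; AC50 from Hill fits.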

[17] = Cellular Toxicity (caspase-3) MRC-5 (AID 659); conditions: MRC-5 cells, luminescence, normalized: DMSO 0%, 10 µM staurosporine 100%; series mostly up to 91.7 µM;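 further: cells exposed to compound for 16 h at 37 °C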
In short: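 MRC-5 human normal lung fibroblasts, 1500 cells/well, treated 16 h at 37 °C in complete medium. Caspase 3/7 measured by Caspase-Glo luminescence after 1 h at room temperature. Normalized to DMSO and 10 uM staurosporine; AC50 from Hill fit.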

[18] = Cell Viability - MRC5 (AID 434; calls by dose curve;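 further: potency means the concentration at half of the fitted maximal effect; potency reflects cytotoxicity seen as loss of intracellular ATP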); conditions: MRC5 lung fibroblast viability, qHTS
In short: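 MRC5 normal human lung fibroblasts, 1500 cells/well, exposed to compound for 40 hr at 37 C. Cellular ATP was read by CellTiter-Glo luminescence; data normalized to DMSO and 100 uM tamoxifen, with AC50 from Hill fits.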

[19] = Cellular Toxicity (caspase-3) SHSY5Y (AID 657); conditions: SH-SY5Y caspase-3 activation, DMSO zero, 10 µM staurosporine = 100%; series mostly up to 91.7 µM;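 further: cells exposed to compound for 16 hours at 37 °C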
In short: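 Luminescent caspase-3/7 readout (aminoluciferin release) in SH-SY5Y cells after 16 h compound exposure in complete medium. Activity scaled between DMSO basal and 10 uM staurosporine as 100%; concentration-response fitted to Hill equation for AC50.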

[20] = Cell Viability - SK-N-SH (AID 435; calls by dose curve; further: potency means the concentration at half of the fitted maximal effect); conditions: SK-N-SH neuroblastoma cell viability qHTS
In short: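 CellTiter-Glo ATP luminescence, 20 min RT read; cells pre-plated 5 hr, compound 40 hr at 37 °C, 1500 cells/well, complete medium. Normalized DMSO = 0, 100 uM tamoxifen = 100% inhibition; Hill-fit AC50.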

NC=O
inactive: Potency [1] > 92 µM | Potency [2] > 92 µM | Potency [3] > 92 µM | Potency [4] > 92 µM | outcome [5] | activity change, negative = cytotoxicity [6] 1.82% | Potency [7] | Potency [8] | Potency [9] | Potency [10] | Potency [11] | Potency [12] | Potency [13] | caspase-3 activation [14] 2.21% | outcome [15] | outcome [16] | outcome [17]

Cc1ccc(C)o1
inactive: Potency [1] > 92 µM | Potency [2] > 92 µM | Potency [3] > 92 µM | Potency [4] > 92 µM | Potency [18] > 92 µM | outcome [5] | activity change, negative = cytotoxicity [6] -9.8% | Potency [8] | Potency [9] | Potency [10] | Potency [12] | Potency [13] | outcome [15] | outcome [19] | outcome [17]

O=[N+]([O-])c1cccc(C(F)(F)F)c1
inactive: Potency [1] > 92 µM | Potency [2] > 92 µM | Potency [3] > 92 µM | Potency [4] > 92 µM | Potency [20] > 92 µM | outcome [5] | activity change, negative = cytotoxicity [6] 4.54% | Potency [7] | Potency [8] | Potency [9] | Potency [10] | Potency [11] | Potency [12] | Potency [13] | caspase-3 activation [14] 0.763% | outcome [15] | outcome [19] | outcome [16] | outcome [17]

Cc1nc2ccc(Cl)cc2[nH]1
inactive: Potency [1] > 92 µM | Potency [2] > 92 µM | Potency [3] > 92 µM | Potency [4] > 92 µM | Potency [20] > 92 µM | outcome [5] | activity change, negative = cytotoxicity [6] -5.91% | Potency [7] | Potency [8] | Potency [9] | Potency [10] | Potency [11] | Potency [12] | Potency [13] | outcome [15] | outcome [19] | outcome [17]

O=C1NC(=O)c2cc([N+](=O)[O-])ccc21
inactive: Potency [1] > 92 µM | Potency [2] > 92 µM | Potency [3] > 92 µM | Potency [4] > 92 µM | Potency [20] > 92 µM | outcome [5] | activity change, negative = cytotoxicity [6] -3.32% | Potency [8] | Potency [9] | Potency [10] | Potency [11] | Potency [12] | Potency [13] | caspase-3 activation [14] 0.91% | outcome [19] | outcome [16] | outcome [17]

CCCCCCCN
inactive: Potency [1] > 92 µM | Potency [2] > 92 µM | Potency [3] > 92 µM | Potency [4] > 92 µM | Potency [18] > 92 µM | outcome [5] | activity change, negative = cytotoxicity [6] -10.2% | Potency [8] | Potency [9] | Potency [10] | Potency [11] | Potency [12] | Potency [13] | caspase-3 activation [14] -1.01% | outcome [15] | outcome [19] | outcome [17]

C/C=C1\CC2C=CC1C2 (stereo unspecified)
inactive: Potency [1] > 92 µM | Potency [2] > 92 µM | Potency [3] > 92 µM | Potency [4] > 92 µM | outcome [5] | activity change, negative = cytotoxicity [6] 4.82% | Potency [8] | Potency [10] | Potency [11] | Potency [12] | Potency [13] | caspase-3 activation [14] -1.14% | outcome [15] | outcome [19] | outcome [16] | outcome [17]

CC(N)CN (stereo unspecified)
inactive: Potency [1] > 92 µM | Potency [2] > 92 µM | Potency [3] > 92 µM | Potency [4] > 92 µM | Potency [18] > 92 µM | activity change, negative = cytotoxicity [6] 3.26% | Potency [7] | Potency [8] | Potency [9] | Potency [10] | Potency [11] | Potency [12] | Potency [13] | caspase-3 activation [14] 2.43% | outcome [15] | outcome [16] | outcome [17]

CC(=C/C=C/C(C)=C/C=C/C=C(C)/C=C/C=C(C)/C=C/C(=O)O)/C=C/C(=O)O
inactive: Potency [1] > 92 µM | Potency [2] > 92 µM | Potency [4] > 92 µM | Potency [18] > 92 µM | Potency [20] > 92 µM | outcome [5] | activity change, negative = cytotoxicity [6] -0.984% | Potency [7] | Potency [8] | Potency [9] | Potency [10] | Potency [11] | Potency [12] | Potency [13] | caspase-3 activation [14] -0.472% | outcome [15] | outcome [16] | outcome [17]

C=C(C)C1CC=C(C)C(OC(C)=O)C1 (stereo unspecified)
inactive: Potency [1] > 92 µM | Potency [2] > 92 µM | Potency [4] > 92 µM | Potency [18] > 92 µM | Potency [20] > 92 µM | outcome [5] | activity change, negative = cytotoxicity [6] -2.86% | Potency [7] | Potency [8] | Potency [9] | Potency [10] | Potency [11] | Potency [13] | caspase-3 activation [14] 0.979% | outcome [15] | outcome [19] | outcome [16] | outcome [17]

Cc1c(C(=O)O)cccc1[N+](=O)[O-]
inactive: Potency [1] > 92 µM | Potency [2] > 92 µM | Potency [4] > 92 µM | Potency [20] > 92 µM | outcome [5] | activity change, negative = cytotoxicity [6] 5.3% | Potency [7] | Potency [8] | Potency [9] | Potency [10] | Potency [11] | Potency [12] | Potency [13] | caspase-3 activation [14] 1.11% | outcome [15] | outcome [19] | outcome [16] | outcome [17]

Clc1ccc(Cl)c(Cl)c1Cl
inactive: Potency [1] > 92 µM | Potency [2] > 92 µM | Potency [4] > 92 µM | Potency [18] > 92 µM | outcome [5] | activity change, negative = cytotoxicity [6] -2.29% | Potency [7] | Potency [8] | Potency [9] | Potency [10] | Potency [11] | Potency [12] | Potency [13] | caspase-3 activation [14] -1.65% | outcome [15] | outcome [19] | outcome [17]
